High-throughput results (PubChem)
This is a sample that favours compounds with a hit; in the whole collection about 2.8% have one here.
MsrA inh – inhibitors of bovine MsrA; inhibition, % at 15.5 µM; AID 651718; 0.75% of 360,000 active; purified bovine MsrA, absorbance read-out; in the data active = inhibition above about 4.5%
SMARCA2 act – increases SMARCA2 function in MMTV reporter cells; AID 652017; activation, % at 9.1 µM; MG213 cells, MMTV-luciferase reporter, dexamethasone, overnight; 1% of 370,000 active; in the data active = activation above about 7.8%
proKLK7 act – proKLK7 (human) activation, primary screen. P49862. purified proKLK7, EDANS-DABCYL substrate fluorescence; 100% is mature enzyme control, 0% vehicle. activation, % at 7 µM. 0.9% of 370,000 active. AID 652039;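 active = activation above the mean of all tested compounds plus 3 SD, computed per campaign excluding outliers beyond control limits, cut at about 13% in these data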
Target sequence (P49862 whole entry, looked up): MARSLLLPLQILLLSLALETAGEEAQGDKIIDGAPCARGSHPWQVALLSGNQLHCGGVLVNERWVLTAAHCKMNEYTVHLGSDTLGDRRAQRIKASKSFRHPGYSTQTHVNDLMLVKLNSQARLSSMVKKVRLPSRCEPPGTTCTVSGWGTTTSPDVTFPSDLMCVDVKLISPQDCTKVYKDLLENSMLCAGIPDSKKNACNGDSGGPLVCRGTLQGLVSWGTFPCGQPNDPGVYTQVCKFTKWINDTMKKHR
MsrA act – activates bovine MsrA enzyme; purified bovine MsrA, absorbance read-out; activation, % at 10.6 µM; 0.3% of 360,000 active; AID 602163; in the data active = activation above about 7.5%
A number is an active result; n = inactive; x = no result given.

SMILES	MsrA inh	SMARCA2 act	proKLK7 act	MsrA act
CCOC(=O)[C@]12CCC=C1N(Cc1ccc(Cl)cc1Cl)C(=O)[C@H](CC(=O)NCc1cccc(C(F)(F)F)c1)C2	n	n	n	n
O=C(N/N=C/c1c(F)cccc1Cl)C1CC1	n	n	n	n
Cc1cc(C)n2cc(CSc3ccc(Br)cc3)nc2n1	n	n	n	n
CC1=C(SCc2ccccc2)C(=O)c2ccccc2C1=O	21	n	n	n
CC1(C(=O)NS(=O)(=O)c2cccc(Cl)c2)CCN1C(=O)C1(c2ccc(Cl)cc2)CCC1 (configuration not stated)	n	n	n	n
CCN(CC)c1nc(C#N)cc(-c2ccc(OC)cc2)n1	8.0	n	n	n
COc1ccc(-c2cc(=O)c3c(O)cc(O)cc3o2)cc1	n	7.9	n	n
CCN(CC)CCNc1c2c(c(C#N)c3nc4ccccc4n13)CCCC2	n	n	n	n
CCOC(=O)CN1CCCc2nc(-c3ccc(OC)cc3)ccc21	n	n	n	x
COc1ccc(N2CCN(C(=O)CSc3nnc(-c4cccnc4)n3-c3ccc(F)cc3)CC2)cc1	n	7.9	n	n
Cc1[nH]c2ccccc2c1/C=N/NC(=O)c1cccc(Br)c1	x	x	x	n
CCCOc1cccc(C(=O)Nc2ccc(Br)cc2F)c1	n	13	n	n
COc1ccccc1NC(=O)c1ccc2nsnc2c1	n	n	n	n
CCC(=O)c1ccc(OCC(=O)OCC(=O)Nc2cccc(S(=O)(=O)N3CCOCC3)c2)cc1	n	7.8	n	n
Cc1nc(C(=O)O)cc2c1[nH]c1ccccc12	n	n	59	n
CN(Cc1ccccc1)C(=O)c1ncn2c1c(=O)[nH]c1cccnc12	n	n	n	n
COc1ccc(/C=C(\C#N)C(=O)OCC(=O)Nc2ccc(-c3nc4ccc(C)cc4s3)cc2)cc1	n	7.8	n	n
Cc1cccc(Nc2nc(N)c(C#N)c(CC#N)c2C#N)c1	4.6	n	n	n
COc1ccc(S[C@]2(C(=O)NCCc3ccccc3)CC(=O)N[C@@H]2c2ccc(OC)cc2)cc1	x	n	n	x
CCN(CC)c1nc(N)c([N+](=O)[O-])c(NCCO)n1	4.7	n	n	n
C=CC[C@@H]1NN2C(=O)[C@@H](CCCC)[C@@H]3c4ccccc4C=NN3[C@@H]2c2ccccc21	x	n	n	x
O=C(N/N=C/C=C/c1ccco1)c1cnccn1	n	n	n	n
O=C1C2C3C=CC(C4CC34)C2C(=O)N1/N=C/c1ccc(-c2ccc(Cl)cc2[N+](=O)[O-])o1 (configuration not stated)	n	n	n	n
CN(C)Cc1csc(NC(=O)Nc2ccccc2Oc2ccccc2)n1	n	7.9	n	n
Cn1cc(/C=C(\NC(=O)c2ccccc2Cl)C(=O)NCCCN2CCOCC2)c2ccccc21	n	n	n	n
SMILES	MsrA inh	SMARCA2 act	proKLK7 act	MsrA act
CCC(=O)Nc1ccc(NC(=O)CCc2ccccc2)cn1	n	n	n	n
CCOC(=O)Oc1ccc2c(=O)c(Oc3cccc(C)c3)coc2c1	n	n	75.9	n
Fc1ccc2[nH]c3c(N4CCc5ccccc5C4)ncnc3c2c1	n	n	n	n
Cc1cc2cc(C(c3nnnn3CC3CCCO3)N3CCCc4ccccc43)c(=O)[nH]c2cc1C (configuration not stated)	4.6	n	n	n
CC(=O)Nc1ccc(S(=O)(=O)NCCNS(=O)(=O)c2ccc(NC(C)=O)cc2)cc1	n	n	n	n
CCOc1ccc(N2C(=O)C(C)CNC2=S)cc1 (configuration not stated)	n	n	n	n
CCOC(=O)c1ccc(NC(=O)C2CC3CCC2C3)cc1 (configuration not stated)	n	7.9	n	n
COCCNC(=O)c1csc2c1CCCC2	n	n	n	12
Cc1[nH]n(-c2ccc([N+](=O)[O-])cc2)c(=O)c1C=NCCN1CCN(C(=O)c2ccccc2)CC1	4.8	n	n	n
CCC1CCc2sc(C(=O)NCC3CCCO3)cc2C1 (configuration not stated)	n	7.9	n	n
CC(C)OCC(O)CN1CCN(CCN2C(=O)c3cccc4cccc(c34)C2=O)CC1 (configuration not stated)	n	n	n	n
CCOc1nc2ccccc2cc1C=O	n	n	n	n
CCC(=O)N1CCc2cc(Br)c(S(=O)(=O)N3CCC(C(=O)NC(C)(C)C)CC3)cc21	x	n	n	x
CN(CCc1ccccn1)C(=O)c1ccc(Sc2ccccc2Cl)c([N+](=O)[O-])c1	x	n	n	x
COc1ccc2nc(/C(C#N)=C\c3ccc(Oc4ccc([N+](=O)[O-])cn4)cc3)[nH]c2c1	n	12.0	n	n
CN1CCN(C(=O)CCN2C(=O)/C(=C/c3ccccc3Cl)SC2=S)CC1	n	7.9	n	n
Cc1ccc2nc(-c3ccc(NC(=O)COC(=O)c4ccco4)cc3)sc2c1	n	7.9	n	n
